Many of the other results were omitted from the sample, so hits are more common in it than they were.
HePTP inh – inhibitors of human HePTP phosphatase. inhibition, % at 20 µM. P35236. 0.64% of 110,000 active. recombinant HePTP phosphatase activity, OD absorbance; in the data active = inhibition above about 50%;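 note: plate controls were vehicle for no effect and reference inhibitor for full effect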
hDAT+cocaine – changed human dopamine transporter uptake under cocaine IC80 | Q01959 | LLC-PK1 hDAT cells, [14C]-dopamine uptake with cocaine IC80; actives deviate in either direction | B-score at 10 µM | 1.3% of 110,000 active;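 active = Z score or B-score, a plate-position-corrected score, falls beyond the plate's 99.7% confidence bounds, in either direction; inactive = both scores lie inside the 99.7% bounds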;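 note: scored against the spread of the other compound wells on the same plate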
PLAP activator – activates human placental alkaline phosphatase. purified PLAP enzyme, luminescent substrate read-out; hits give high values. P05187. AID 696. activation fold at 20 µM. 1.2% of 96,000 active; in the data active = activation fold above about 2
TNAP act mid DEA – activates human TNAP at intermediate phosphate acceptor concentration. P05186. AID 813. 64,000 tested, under 10 active. purified TNAP, CDP-star luminescence, 100 mM DEA, 30 min; hits give high values; scale: 0 levamisole-inhibited, 1 vehicle-only enzyme. activation factor at 20 µM;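 active = activation factor of at least 2 at 20 µM, relative to controls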
Target sequence (P05186 whole entry, looked up): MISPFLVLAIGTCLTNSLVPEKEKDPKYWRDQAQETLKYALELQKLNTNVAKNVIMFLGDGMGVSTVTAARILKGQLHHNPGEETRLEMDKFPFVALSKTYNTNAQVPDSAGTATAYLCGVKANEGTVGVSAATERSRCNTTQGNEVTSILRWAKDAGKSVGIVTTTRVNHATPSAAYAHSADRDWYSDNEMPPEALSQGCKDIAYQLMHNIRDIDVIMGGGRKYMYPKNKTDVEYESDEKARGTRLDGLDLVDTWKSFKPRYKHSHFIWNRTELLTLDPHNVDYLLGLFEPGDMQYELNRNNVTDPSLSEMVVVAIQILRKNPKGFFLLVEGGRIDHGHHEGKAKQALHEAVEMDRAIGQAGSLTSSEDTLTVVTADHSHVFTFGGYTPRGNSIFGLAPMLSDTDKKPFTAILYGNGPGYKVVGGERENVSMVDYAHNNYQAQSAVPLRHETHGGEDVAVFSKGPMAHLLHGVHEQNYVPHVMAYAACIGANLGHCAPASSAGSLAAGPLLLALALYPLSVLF
D1 mod – D1 dopamine receptor (human) allosteric modulation | 5.9% of 58,000 active | B-score at 10 µM | HEK293 D1, CRE-luciferase, dopamine EC30 potentiation; actives deviate in either direction | AID 641 | P21728;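 active = luminescence count or its row- and column-corrected plate score outside the 99.7% band of the plate's sample wells, on either side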
Candida biofilm – kills Candida albicans biofilms | inhibition, % at 6 µM | C. albicans biofilm + clotrimazole, Alamar Blue | 0.14% of 85,000 active;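 active = inhibition above 20%; inactive = inhibition below 20%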;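 note: preformed 24 hr biofilms exposed to compound for 48 hr; 0% = biofilm without compound and 100% = blank killed by clotrimazole plus chlorhexidine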
Active calls of the source: *; . = not tested or not shown.

SMILES | HePTP inh | hDAT+cocaine | PLAP activator | TNAP act mid DEA | D1 mod | Candida biofilm
CCn1c(=O)cc(SCC(=O)NCCCN2CCN(c3ccccc3F)CC2)c2ccccc21 | 7.9 | 0.279 | 1.6 | 0.9 | -3.54* | 4.3
Cc1cccc(-n2ncc3c(N4CCCC4)ncnc32)c1 | 0.6 | -0.871 | . | . | -7.31* | 0.5
CCCNC(=O)NC(C)C12CC3CC(CC(C3)C1)C2 (stereo not drawn) | . | -0.403 | 0.9 | . | . | 6.4
O=C(CSc1nnc2ccccn12)NC(=O)NC1CCCCC1 | 11.3 | -0.162 | 1.2 | 0.9 | -5.47* | 4.9
Cc1ccc(OCC(O)Cn2c3ccccc3c3ccccc32)cc1 (stereo not drawn) | -5.9 | 1.7* | 0.9 | . | . | .
Cc1cc(C(=O)Nc2nc3c(s2)CCCC3)no1 | 2.3 | 0.247 | 1.1 | 0.9 | -3.78* | 3.4
NS(=O)(=O)c1cccc(NC(=O)c2ccc(Br)o2)c1 | -8.0 | . | . | . | . | .
N#Cc1c(N2CCCCC2)nc(N)c2c(N)nc3c(c12)CC(c1ccccc1)O3 (stereo not drawn) | . | 2.1 | 1.3 | . | . | 0.4
CCOc1ccc(S(=O)(=O)N=Nc2c(O)[nH]c3ccccc23)c2ccccc12 | 4.0 | . | . | . | . | .
COc1ccc2[nH]c(C(=O)O)c(NS(=O)(=O)c3ccc(Cl)s3)c2c1 | 0.4 | 0.00879 | 2.2* | 0.9 | -0.431 | 2.4
CCN(CC)Cc1ccc(OC(C)C)c(CN(CC)CC)c1 | -11.0 | . | . | . | . | .
Cc1c(C(=O)OC(C)C)sc(NC(=O)c2ccc(Br)o2)c1C(=O)OC(C)C | -0.6 | . | . | . | . | .
Nc1sc2c(c1C(=O)NC1CCS(=O)(=O)C1)CCC2 (stereo not drawn) | -4.6 | -0.787 | 2.3* | 1 | -1.54 | -1.1
C=CCn1c(O)c(N=NC(=O)c2cc(C)[nH]n2)c2cc(Br)ccc21 | 3.6 | . | . | . | . | .
O=c1[nH]c(NCCO)nc2c1C1(CCCCC1)Cc1ccccc1-2 | 6.4 | 0.144 | 0.8 | 0.9 | -0.0211 | 9.1
COc1ccc(C(=O)Nc2ccc(Cc3ccncc3)cc2)cc1OC | 2.5 | . | . | . | . | .
O=C(NCc1cccnc1)c1cc(-c2ccccc2)on1 | 8.8 | 3.64* | 1.2 | 0.9 | 0.206 | 3.0
COC(=O)CN(c1cccc(OC)c1)S(=O)(=O)c1ccccc1 | -20.2 | . | . | . | . | .
O=C1NC(=S)S/C1=C/c1ccc(Sc2ccccc2)o1 | 87.2* | . | . | . | . | .
Cn1c(C(=O)Nc2ccc3c(c2)OCCO3)cc2c(=O)n(C)c3ccccc3c21 | 1.6 | -0.254 | 1.5 | 0.9 | -4.53* | 8.0
CCCCOC(=O)CCN1C(=O)/C(=C\c2cccs2)SC1=S | 1.6 | . | . | . | . | .
O=C(O)Cn1c(-c2cscn2)nc2ccccc21 | 3.0 | -0.0984 | 0.9 | 0.9 | -0.121 | .
Cc1ccc(-n2ncc3c(N4CCN(c5ccccc5)CC4)ncnc32)c(C)c1 | 2.6 | 0.0664 | 1 | 0.9 | -3.97* | 1.2
COc1ccc(Cl)cc1NC(=O)CN(C)C1CCCCC1 | . | -0.432 | 0.8 | . | . | .
COc1cc(C(c2c(C)[nH][nH]c2=O)c2c(C)[nH][nH]c2=O)ccc1OCc1ccc([N+](=O)[O-])cc1 | . | 0.0137 | 2.6* | . | . | 4.2
SMILES | HePTP inh | hDAT+cocaine | PLAP activator | TNAP act mid DEA | D1 mod | Candida biofilm
COc1ccccc1NC(NC(=O)c1ccco1)C(=O)c1ccccc1 (stereo not drawn) | 2.5 | 34.9* | 1 | 0.9 | . | 1.3
Cc1ccc(C)n1-c1ccc(C(=O)O)c(O)c1 | 103.1* | . | . | . | . | .
CC(C)N1CC(O)=C(c2nc3ccccc3c(=O)[nH]2)C1=N | . | 1.27* | 1.6 | . | . | 0.9
O=C(NC1(C(F)(F)F)NC(=O)N(c2ccc(F)c(Cl)c2)C1=O)c1ccncc1 (stereo not drawn) | . | -3* | 1.2 | . | . | .
CN1C(=S)SC(/[N+]([O-])=C\c2cccs2)C1(C)C (stereo not drawn) | 3.2 | -0.624 | 1.1 | 0.9 | -7.52* | 4.1
CCOC(=O)C1CCN(CC(=O)Nc2c(C(=O)OC)[nH]c3ccc(Cl)cc23)CC1 | 7.1 | 0.722 | 0.9 | 0.9 | 0.235 | 4.1
O=C(Nc1cccnc1)c1ccccc1F | 1.2 | 0.352 | 0.8 | 1 | -0.132 | -0.4
